Experimental data reported in PubChem BioAssay (NCI).
The panel holds about 83,000 compounds, 20% with a hit somewhere; the sample as a whole holds those more often.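 In brief: 96-well plates, 48 h treatment, single concentration, percent growth endpoint.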 Calls of active or inactive are those of the source. How the source made its calls: active means growth percent below 10; inactive means the rest.

Each molecule was assayed on HOP-92 NSCLC (assay: NCI-60 one-dose screen, 48 h (100 = growth as untreated, 0 = no growth, -100 = all killed)). Conditions: 10 µM unless noted.
With `COc1cc(/C=C/C(=O)c2cc(OC)c(OC)c(OC)c2)ccc1Oc1nc2c(c(=O)n(C)c(=O)n2C)n1C` the growth was 3.39% (active).
In the case of `NC(=O)c1ccccc1OCC(=O)Nc1ccc(Cl)c(Cl)c1`, the growth is reported as 88.7% (inactive).
In the case of `CCOC(=O)c1c(C)nc2ccccc2c1/C=C/c1ccc(F)cc1`, the growth is reported as 42.1% (inactive).
For `Cc1cn(C)cn1`, the growth was 81.8% (inactive).
In the case of `C#CCOc1ccc2nc(CCl)c(Cl)c(Nc3cccc(C(F)(F)F)c3)c2c1`, the growth is reported as 94.6% (inactive).
`Cc1ccc(NC(=O)c2cc3ccccc3cc2O)c(C)c1` was tested, and the growth was 36.4% (inactive).

Each molecule was assayed on NCI-H522 lung in the same assay as above. Conditions: 10 µM unless noted.
In the case of `CN(C)CCC(=O)C1CC1`, the growth is reported as 97.1% (inactive).
In the case of `COc1cc(/C=C2\C(=O)N(CCCOc3cc(O)c4c(=O)cc(-c5ccccc5)oc4c3)c3ccccc32)cc(OC)c1O`, the growth is reported as 36.4% (inactive).
With `Cc1c2ccccc2nc2cc3c(cc12)[C@H]1CC[C@]2(C)C(=O)CC[C@H]2[C@@H]1CC3` the growth was 81.6% (inactive).
`COc1ccc(C(=O)/C=C/c2ccccc2)cc1S(N)(=O)=O` was tested, and the growth was 76% (inactive).
For `Cc1ccc(OCCOCCOCCOc2ccc(C)n(O)c2=S)c(=S)n1O`, the growth was 22.5% (inactive).
In the case of `S=c1ccnc[nH]1`, the growth is reported as 65.8% (inactive).
`O=C(Oc1ccc2c(c1)sc1nc(-c3ccccc3)[nH]c(=O)c12)C(F)(F)F` was tested, and the growth was 25.1% (inactive).
For `Cc1cccc(-c2nc(C(C)C)sc2-c2ccnc(NCCCNS(=O)(=O)c3ccc(Cl)cc3)c2)c1`, the growth was 55.4% (inactive).
In the case of `CN(C)CCC(CCN(C)C)(C(=O)O)c1ccccc1`, the growth is reported as 88.2% (inactive).
In the case of `CC1=C2[C@@H](CC1)[C@]1(C)O[C@@](C3CCNCC3)(C[C@H]1OC(=O)CO)[C@H]2OC(=O)/C=C/c1ccccc1`, the growth is reported as 83.6% (inactive).
`COc1ccc2c(O)c(/C=C3\N=Nc4ncccc43)oc2c1C[C@@H]1CCNC[C@H]1F` was tested, and the growth was -28.5% (active).
For `CC1(C)CC[C@]2(CO)CC[C@]3(C)[C@](O)([C@H](O)C[C@@H]4[C@@]5(C)CCCNC(C)(C)[C@@H]5CC[C@]43C)[C@@H]2C1`, the growth was 92.4% (inactive).
In the case of `Cc1ccccc1N1CCN(C(=S)c2ccccc2)CC1`, the growth is reported as 47.8% (inactive).
`C1CCC(N2CN3c4nonc4N4CN(C5CCCCC5)CN5c6nonc6N(C2)C3C45)CC1` (stereo not given) was tested, and the growth was 92.1% (inactive).
In the case of `COc1ccc(/C=N/Nc2c3ccccc3nc3ccccc23)cc1`, the growth is reported as 90.7% (inactive).
`Cc1nc2sc(C(=O)Nc3ccccn3)c(N)c2cc1C(C)O` (stereo not given) was tested, and the growth was 59.9% (inactive).
For `COc1ccc(C/C(C)=C(\c2ccc(Cl)cc2)c2ccc(OCCCN(C)C)cc2)cc1`, the growth was 89.1% (inactive).
In the case of `CC1(C)CC[C@]23CC[C@]4(C)[C@H](CC[C@@H]5[C@@]6(C)C/C(=C/O)C(=O)C(C)(C)[C@@H]6CC[C@]54C)[C@H]2[C@H]1OC3`, the growth is reported as 90.6% (inactive).
For `Nc1ccc(Br)cc1C(F)(F)F`, the growth was 103% (inactive).
In the case of `Cc1oc(-c2ccc(Cl)cc2)nc1C1=NN(C(=O)c2ccncc2)C(c2ccccc2)C1` (stereo not given), the growth is reported as 86.6% (inactive).
`CCN(CC)CCOc1ccc(Nc2ncc3cc(-c4c(Cl)cccc4Cl)c(=O)n(CCOC)c3n2)cc1` was tested, and the growth was -28.5% (active).
`COc1ccc(Oc2ccc(/C=C/C(=O)c3ccc(OC)c(OC)c3)cc2)cc1` was tested, and the growth was 57.4% (inactive).
In the case of `C=CC(CC(c1ccccc1)(c1ccccc1)c1ccccc1)N(CC)CC` (stereo not given), the growth is reported as 84.1% (inactive).
`CC[C@@H](C(=O)[C@@H](C)[C@@H](O)[C@H](C)[C@@H]1O[C@@H]([C@@H](CC)C(=O)ONC(=O)c2ccccc2O)CC[C@@H]1C)C1O[C@]2(C=CC(=O)[C@]3(CC[C@@](C)([C@H]4CC[C@](O)(CC)[C@H](C)O4)O3)O2)[C@H](C)C[C@@H]1C` (stereo not given in full) was tested, and the growth was 23.9% (inactive).
With `C[C@H](c1nc2ccc(C#N)cc2[nH]1)[C@H]1CC[C@H]2[C@@H]3CCC4=CC(=O)CC[C@]4(C)[C@H]3CC[C@]12C` the growth was 69.8% (inactive).
In the case of `COc1ccc2[nH]cc(-c3nonc3-c3c[nH]c4ccc(Br)cc34)c2c1`, the growth is reported as 8.48% (active).
With `O=C(NCCN1CCOCC1)OCc1ccc2c(Cl)cc(Cl)c(O)c2n1` the growth was 81% (inactive).
With `COc1cccc(-c2cn3nc(-c4cn(C)c5ccccc45)sc3n2)c1` the growth was 67.6% (inactive).
For `NS(=O)(=O)c1ccc(C(=O)NN2C(=O)c3ccccc3C2=O)cc1`, the growth was 99.5% (inactive).
`CC(C)=CC(=O)N[C@H]1CC[C@]2(C)C3CC[C@]4(C)C(C(C)N(C)C)=CCC4C3CCC2[C@H]1O` (stereo not given in full) was tested, and the growth was 89.4% (inactive).
`CCCn1c(=S)sc2c(NNC(C)=O)nc(C)nc21` was tested, and the growth was 90.9% (inactive).
`Cc1nc(N/N=C/c2cn(-c3ccccc3)nc2-c2cc3ccccc3oc2=O)sc1N=Nc1ccccc1` was tested, and the growth was 66.2% (inactive).
With `O=C(Nc1ncc(Cc2ccccc2)s1)c1sc2ccccc2c1Cl` the growth was -2.01% (active).
`COc1cc(/C=C/C(=O)c2cc(OC)c(OC)c(OC)c2)ccc1Oc1nc2c(c(=O)n(C)c(=O)n2C)n1C` was tested, and the growth was -68.7% (active).
In the case of `NC(=O)c1ccccc1OCC(=O)Nc1ccc(Cl)c(Cl)c1`, the growth is reported as 83.1% (inactive).
In the case of `CCOC(=O)c1c(C)nc2ccccc2c1/C=C/c1ccc(F)cc1`, the growth is reported as 53.8% (inactive).
In the case of `Cc1cn(C)cn1`, the growth is reported as 89.3% (inactive).
For `C#CCOc1ccc2nc(CCl)c(Cl)c(Nc3cccc(C(F)(F)F)c3)c2c1`, the growth was 36.4% (inactive).
`Cc1ccc(NC(=O)c2cc3ccccc3cc2O)c(C)c1` was tested, and the growth was -1.58% (active).
